# Data as given in PubChem BioAssay (NCATS).
# Results filed as inconclusive are left out. A call without a number means that no potency is given here. Activity calls are given as the source filed them. The call rests on the fitted dose curve; in most records, active means well fitted cell-killing curve with a large enough effect; inconclusive means small, poorly fitted or top-dose-only effect; inactive means flat fitted curve, though single readings scatter.
# Experiment: Cell Viability - LYMP1-002 - Assay at 40 hr (AID 994); further: nearly all actives have a fitted effect of over 60% in size
# Conditions: LYMP1-002 lymphoblastoid cell viability; series mostly up to 92.2 µM
# Excerpt: NIH Chemical Genomics Center [NCGC]
# NIH Molecular Libraries Screening Centers Network [MLSCN]
# National Institutes of Environmental Health Sciences [NIEHS]
# National Toxicology Program [NTP]
# We have developed a 1536-well cell-based assay for quantitative high throughput screening (qHTS) against a number of cell lines to determine in vitro cytotoxicity of small molecules. This particular assay uses a human lymphoblastoid cell line (LYMP1-002) purchased from Coriell Institute for Medical Research.
# NCGC Assay Protocol Summary:
# The CellTiter-Glo luminescent cell viability assay (Promega) is a homogeneous method to measure the number of viable cells in culture. The end point readout of this assay is based on quantitation of intracellular ATP, an indicator of metabolic activity, using the luciferase reaction. Luciferase catalyzes the oxidation of beetle Luciferin to oxyluciferin and light in the presence of ATP. The luminescent signal is proportional to amount of ATP present.
# Using the CellTiter-Glo luminescent cell viability assay, the amount of cellular ATP was measured in the lymphoblastoid cell line with complete culture medium following compound treatment for 40 hours. The assay was performed in opaque white Kalypsys 1536-well plates. In the screen, tetraoctylammonium bromide was used as positive control. Library compounds were measured for their ability to cause acute toxicity in the cell line, as reflected by a decrease in intracellular ATP levels, in a concentration-dependent manner. […] AC50 values were determined from concentration-response data modeled with the standard Hill equation.
# qHTS protocol for CellTiter Glo lymphoblastoid cellular assay
# [Step] [Parameter] [Value] [Description]
# 1. Reagent; 5 uL; 2500 lymphoblastoid cells/well
# 2. Time; 5 hr; 37 C incubation
# 4. Controls; 23 nL; Tetraoctylammonium bromide 6.4pM to 92 uM
# 5. Time; 40 hr; 37 C incubation
# 6. Reagent; 5 uL; CellTiter Glo reagent
# 7. Time; 30 min; Room Temperature
# 8. Detection; Luminescence; Viewlux plate reader
# Keywords: cell viability, cytotoxicity, lymphoblastoid cell line, luminescence, NTPHTS, NTPHTS_NCGC, NIEHS, DSSTox, MLSMR, MLSCN, NIH Roadmap, qHTS, NCGC
# Potency means the concentration at half of the fitted maximal effect.
row,Structure (SMILES),Potency
1,Nc1ccn([C@H]2CS[C@@H](CO)O2)c(=O)n1,inactive
2,Cc1ccccc1,inactive
3,CC(O)CO (centres undefined),inactive
4,CC(C)=O,inactive
5,CCCCCCCC/C=C\CCCCCCCC(=O)O,inactive
6,CCCCC/C=C\C/C=C\CCCCCCCC(=O)O,inactive
7,IC(I)I,inactive
8,O=S(=O)(O)O,inactive
9,CCOC(C)=O,inactive
10,O=CCCCC=O,inactive
11,CC1=C2[C@@H]([C@H](C)CC[C@H]2/C=C(\C)C(=O)O)[C@H](O)C1,inactive
12,CC(C)(C)NC(=O)[C@@H]1C[C@@H]2CCCC[C@@H]2CN1C[C@@H](O)[C@H](Cc1ccccc1)NC(=O)[C@H](CC(N)=O)NC(=O)c1ccc2ccccc2n1,50.1 µM (active)
13,O=C(O)CCC(=O)C(=O)O,inactive
14,CCCCCCCC(=O)O,inactive
